The full data set covers some 7,900 targets. This sample favours those with a hit. About 0.6% of all pairs of compound and target were hits.
What was measured:
Test in all cases: log2 fold change, soluble protein after heating vs DMSO (PISA); higher = thermal stabilisation; K562 cells, 10 uM, 30 min; active = over 0.2 and 3.5 SD of the protein, either way, in both replicates (recomputed)
[1] = compound: CS(=O)(=O)c1ccc(-c2cnc(N)c(C(=O)Nc3ccccc3)n2)cc1
Method in brief: (§1)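 For each measurement, 10 μM compound was applied for 30 min to K562 cells at 2×10^6 cells/mL. Aliquots were heated for 3 min across 48°C-58°C, pooled, and extracted in PBS with 0.5% NP-40 at 4°C; the supernatant after 21,000xg for 90 min was soluble protein. This was quantified by TMTpro 16plex LC-MS/MS with channel sums equalised, and thermal stability was reported relative to control samples from duplicates, on a log2 fold-change scale.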

crizotinib = compound: C[C@@H](Oc1cc(-c2cnn(C3CCNCC3)c2)cnc1N)c1c(Cl)ccc(F)c1Cl [crizotinib]
Method in brief: as §1

[2] = compound: C[C@@H]1COCCN1C2=NC(=NC(=C2)C3(CC3)S(=O)(=O)C)C4=C5C=CNC5=CC=C4
Method in brief: as §1

[3] = compound: C[C@H](C1=CC=C(C=C1)C(=O)NC2=C3C=CNC3=NC=C2)N
Method in brief: as §1

duvelisib = compound: C[C@H](Nc1ncnc2nc[nH]c12)c1cc2cccc(Cl)c2c(=O)n1-c1ccccc1 [duvelisib]
Method in brief: as §1

gandotinib = compound: Cc1cc(Nc2cc(CN3CCOCC3)c3nc(C)c(Cc4ccc(Cl)cc4F)n3n2)n[nH]1 [gandotinib]
Method in brief: as §1

tozasertib = compound: Cc1cc(Nc2cc(N3CCN(C)CC3)nc(Sc3ccc(NC(=O)C4CC4)cc3)n2)n[nH]1 [tozasertib]
Method in brief: as §1

[4] = compound: Cc1cc(SCc2sc(-c3ccc(C(F)(F)F)cc3)nc2C)ccc1OCC(=O)O
Method in brief: as §1

doramapimod = compound: Cc1ccc(-n2nc(C(C)(C)C)cc2NC(=O)Nc2ccc(OCCN3CCOCC3)c3ccccc23)cc1 [doramapimod]
Method in brief: as §1

ispinesib = compound: Cc1ccc(C(=O)N(CCCN)[C@@H](c2nc3cc(Cl)ccc3c(=O)n2Cc2ccccc2)C(C)C)cc1 [ispinesib]
Method in brief: as §1

bafetinib = compound: Cc1ccc(NC(=O)c2ccc(CN3CC[C@H](N(C)C)C3)c(C(F)(F)F)c2)cc1Nc1nccc(-c2cncnc2)n1 [bafetinib]
Method in brief: as §1

[5] = compound: Cc1cccc(CC(=O)N2CCc3c2ccc(-c2cn(C)c4ncnc(N)c24)c3F)n1
Method in brief: as §1

nilotinib = compound: Cc1cn(-c2cc(NC(=O)c3ccc(C)c(Nc4nccc(-c5cccnc5)n4)c3)cc(C(F)(F)F)c2)cn1 [nilotinib]
Method in brief: as §1

[6] = compound: Cc1nc(Nc2n[nH]c3c2CN(C(=O)N[C@H](CN(C)C)c2ccccc2)C3(C)C)c2sccc2n1
Method in brief: as §1

dasatinib = compound: Cc1nc(Nc2ncc(C(=O)Nc3c(C)cccc3Cl)s2)cc(N2CCN(CCO)CC2)n1 [dasatinib]
Method in brief: as §1

[7] = compound: Cc1ncc(-c2ccnc(Nc3ccc(S(C)(=O)=O)cc3)n2)n1C(C)C
Method in brief: as §1

[8] = compound: Cn1cc(-c2ccc3c(c2)CCN3C(=O)Cc2cccc(C(F)(F)F)c2)c2c(N)ncnc21
Method in brief: as §1

[9] = compound: Cn1cc(-c2ccc3nnc(C(F)(F)c4ccc5ncccc5c4)n3n2)cn1
Method in brief: as §1

tipifarnib = compound: Cn1cncc1[C@@](N)(c1ccc(Cl)cc1)c1ccc2c(c1)c(-c1cccc(Cl)c1)cc(=O)n2C [tipifarnib]
Method in brief: as §1

mubritinib = compound: FC(F)(F)c1ccc(/C=C/c2nc(COc3ccc(CCCCn4ccnn4)cc3)co2)cc1 [mubritinib]
Method in brief: as §1

Measured: log2 fold change

NFATC2 (UniProt Q13469)
Sequence of UniProt Q13469 (Q13469 whole entry, looked up): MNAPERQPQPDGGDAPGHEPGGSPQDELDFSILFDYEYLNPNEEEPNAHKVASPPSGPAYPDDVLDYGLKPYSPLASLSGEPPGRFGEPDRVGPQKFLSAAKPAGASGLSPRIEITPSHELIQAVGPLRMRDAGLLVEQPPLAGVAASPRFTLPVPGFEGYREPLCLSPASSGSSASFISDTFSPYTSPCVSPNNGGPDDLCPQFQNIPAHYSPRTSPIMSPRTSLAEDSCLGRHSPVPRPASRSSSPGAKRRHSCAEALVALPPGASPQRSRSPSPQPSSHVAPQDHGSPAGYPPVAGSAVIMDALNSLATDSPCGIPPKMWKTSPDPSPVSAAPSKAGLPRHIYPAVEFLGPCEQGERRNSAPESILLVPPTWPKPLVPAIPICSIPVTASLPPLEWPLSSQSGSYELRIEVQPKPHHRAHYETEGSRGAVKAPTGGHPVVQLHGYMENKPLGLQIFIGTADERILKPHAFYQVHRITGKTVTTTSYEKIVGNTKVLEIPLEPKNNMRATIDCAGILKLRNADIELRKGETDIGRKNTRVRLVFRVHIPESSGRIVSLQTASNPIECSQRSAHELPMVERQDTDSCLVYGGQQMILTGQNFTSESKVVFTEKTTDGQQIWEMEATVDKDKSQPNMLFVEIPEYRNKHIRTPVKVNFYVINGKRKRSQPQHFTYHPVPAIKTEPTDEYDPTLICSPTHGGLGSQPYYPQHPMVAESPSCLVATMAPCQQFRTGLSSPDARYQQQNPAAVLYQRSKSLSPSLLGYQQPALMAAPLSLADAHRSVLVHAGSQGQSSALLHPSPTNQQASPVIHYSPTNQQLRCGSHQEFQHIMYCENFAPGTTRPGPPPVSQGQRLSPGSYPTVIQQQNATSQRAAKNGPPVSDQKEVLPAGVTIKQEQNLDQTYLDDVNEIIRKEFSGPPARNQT
active: [7] -0.445
inactive: [1] 0 | crizotinib -0.154 | [2] -0.175 | [3] 0 | duvelisib 0.003 | gandotinib 0.048 | tozasertib 0.02 | [4] 0.024 | doramapimod 0.027 | ispinesib -0.18 | bafetinib 0.006 | [5] 0.066 | nilotinib -0.135 | [6] -0.341 | dasatinib -0.213 | [8] -0.025 | [9] -0.075 | tipifarnib -0.029 | mubritinib -0.124

MRPS6 (UniProt P82932)
inactive: [1] -0.038 | crizotinib -0.076 | [2] 0.117 | [3] 0.085 | duvelisib -0.002 | gandotinib -0.016 | tozasertib 0.022 | [4] 0.081 | doramapimod 0.048 | ispinesib -0.208 | bafetinib 0.062 | [5] 0.159 | nilotinib -0.146 | [6] 0.062 | dasatinib -0.02 | [7] -0.009 | [8] 0.007 | [9] 0.148 | tipifarnib -0.106 | mubritinib 0.112

NQO1 (UniProt P15559)
Sequence of UniProt P15559 (P15559 whole entry, looked up): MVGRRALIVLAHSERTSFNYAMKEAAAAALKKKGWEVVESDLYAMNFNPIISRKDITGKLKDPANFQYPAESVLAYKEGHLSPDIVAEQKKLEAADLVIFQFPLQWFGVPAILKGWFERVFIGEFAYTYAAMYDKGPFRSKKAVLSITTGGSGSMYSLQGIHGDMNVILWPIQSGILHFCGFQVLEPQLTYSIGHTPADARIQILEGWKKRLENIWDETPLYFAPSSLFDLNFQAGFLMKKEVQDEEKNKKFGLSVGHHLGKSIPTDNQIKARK
active: [5] 0.365 | [9] 0.291
inactive: [1] 0.055 | crizotinib -0.004 | [2] 0.069 | [3] -0.06 | duvelisib 0.165 | gandotinib -0.062 | tozasertib 0.011 | [4] 0.152 | doramapimod -0.008 | ispinesib 0.05 | bafetinib 0.025 | nilotinib -0.001 | [6] 0.003 | dasatinib -0.033 | [7] -0.022 | [8] 0.049 | tipifarnib -0.089 | mubritinib 0.025

NGLY1 (UniProt Q96IV0)
inactive: [1] 0.017 | crizotinib -0.079 | [2] -0.01 | [3] 0.093 | duvelisib 0.028 | gandotinib -0.043 | tozasertib 0.048 | [4] 0.032 | doramapimod 0.001 | ispinesib -0.059 | bafetinib 0.039 | [5] 0.055 | nilotinib -0.068 | [6] -0.038 | dasatinib -0.064 | [7] 0.021 | [8] -0.009 | [9] -0.034 | tipifarnib -0.067 | mubritinib -0.062

NCAPH (UniProt Q15003)
inactive: [1] 0.049 | crizotinib 0.013 | [2] -0.017 | [3] 0.072 | duvelisib 0.024 | gandotinib -0.11 | tozasertib 0.102 | [4] 0.081 | doramapimod 0.006 | ispinesib -0.064 | bafetinib 0.015 | [5] 0.022 | nilotinib -0.055 | [6] -0.049 | dasatinib -0.121 | [7] 0.041 | [8] -0.057 | [9] 0.019 | tipifarnib -0.102 | mubritinib 0.019

MRPS22 (UniProt P82650)
active: ispinesib -0.258
inactive: [1] -0.014 | crizotinib 0.037 | [2] 0.086 | [3] 0.055 | duvelisib 0.043 | gandotinib 0.008 | tozasertib 0.004 | [4] 0.081 | doramapimod 0.002 | bafetinib 0.233 | [5] 0.137 | nilotinib -0.21 | [6] 0.044 | dasatinib -0.024 | [7] 0.012 | [8] 0.003 | [9] 0.017 | tipifarnib -0.11 | mubritinib 0.15

NCKAP1 isoform 2 (UniProt Q9Y2A7)
Sequence of UniProt Q9Y2A7 (Q9Y2A7 whole entry, looked up): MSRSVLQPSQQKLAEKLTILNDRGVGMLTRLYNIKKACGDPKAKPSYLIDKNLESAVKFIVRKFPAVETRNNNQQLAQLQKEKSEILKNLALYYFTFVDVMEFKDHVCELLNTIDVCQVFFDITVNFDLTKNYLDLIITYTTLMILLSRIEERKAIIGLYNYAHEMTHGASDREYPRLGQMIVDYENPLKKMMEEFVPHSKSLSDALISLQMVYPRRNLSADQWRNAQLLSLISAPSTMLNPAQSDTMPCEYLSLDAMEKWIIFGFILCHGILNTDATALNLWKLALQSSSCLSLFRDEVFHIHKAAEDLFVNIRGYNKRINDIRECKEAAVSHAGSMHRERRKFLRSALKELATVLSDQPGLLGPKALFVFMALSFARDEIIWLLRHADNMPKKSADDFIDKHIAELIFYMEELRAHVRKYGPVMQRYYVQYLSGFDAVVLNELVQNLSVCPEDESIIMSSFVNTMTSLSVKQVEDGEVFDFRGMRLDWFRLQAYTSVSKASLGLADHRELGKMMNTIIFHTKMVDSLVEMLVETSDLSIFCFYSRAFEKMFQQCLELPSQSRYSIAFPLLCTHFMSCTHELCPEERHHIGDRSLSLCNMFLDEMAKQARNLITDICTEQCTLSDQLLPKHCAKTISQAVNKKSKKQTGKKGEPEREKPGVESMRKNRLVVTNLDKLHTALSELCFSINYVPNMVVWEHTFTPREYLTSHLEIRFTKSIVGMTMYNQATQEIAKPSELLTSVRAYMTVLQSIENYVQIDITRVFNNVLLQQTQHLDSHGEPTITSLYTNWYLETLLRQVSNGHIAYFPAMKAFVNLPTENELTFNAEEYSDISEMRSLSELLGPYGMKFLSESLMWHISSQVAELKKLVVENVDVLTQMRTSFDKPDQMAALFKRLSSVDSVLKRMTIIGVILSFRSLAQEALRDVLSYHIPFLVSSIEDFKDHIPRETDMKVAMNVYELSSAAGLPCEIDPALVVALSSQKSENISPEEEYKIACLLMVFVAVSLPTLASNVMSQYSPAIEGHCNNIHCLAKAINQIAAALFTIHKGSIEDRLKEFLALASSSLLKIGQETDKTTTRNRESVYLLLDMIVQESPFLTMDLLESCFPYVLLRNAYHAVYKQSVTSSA
inactive: [1] -0.021 | crizotinib -0.071 | [2] 0 | [3] -0.08 | duvelisib -0.006 | gandotinib -0.093 | tozasertib -0.017 | [4] 0.031 | doramapimod -0.027 | ispinesib 0.034 | bafetinib -0.028 | [5] 0.08 | nilotinib -0.016 | [6] -0.045 | dasatinib -0.096 | [7] -0.04 | [8] 0.04 | [9] -0.004 | tipifarnib -0.005 | mubritinib 0.002

NUP210 (UniProt Q8TEM1)
Sequence of UniProt Q8TEM1 (Q8TEM1 whole entry, looked up): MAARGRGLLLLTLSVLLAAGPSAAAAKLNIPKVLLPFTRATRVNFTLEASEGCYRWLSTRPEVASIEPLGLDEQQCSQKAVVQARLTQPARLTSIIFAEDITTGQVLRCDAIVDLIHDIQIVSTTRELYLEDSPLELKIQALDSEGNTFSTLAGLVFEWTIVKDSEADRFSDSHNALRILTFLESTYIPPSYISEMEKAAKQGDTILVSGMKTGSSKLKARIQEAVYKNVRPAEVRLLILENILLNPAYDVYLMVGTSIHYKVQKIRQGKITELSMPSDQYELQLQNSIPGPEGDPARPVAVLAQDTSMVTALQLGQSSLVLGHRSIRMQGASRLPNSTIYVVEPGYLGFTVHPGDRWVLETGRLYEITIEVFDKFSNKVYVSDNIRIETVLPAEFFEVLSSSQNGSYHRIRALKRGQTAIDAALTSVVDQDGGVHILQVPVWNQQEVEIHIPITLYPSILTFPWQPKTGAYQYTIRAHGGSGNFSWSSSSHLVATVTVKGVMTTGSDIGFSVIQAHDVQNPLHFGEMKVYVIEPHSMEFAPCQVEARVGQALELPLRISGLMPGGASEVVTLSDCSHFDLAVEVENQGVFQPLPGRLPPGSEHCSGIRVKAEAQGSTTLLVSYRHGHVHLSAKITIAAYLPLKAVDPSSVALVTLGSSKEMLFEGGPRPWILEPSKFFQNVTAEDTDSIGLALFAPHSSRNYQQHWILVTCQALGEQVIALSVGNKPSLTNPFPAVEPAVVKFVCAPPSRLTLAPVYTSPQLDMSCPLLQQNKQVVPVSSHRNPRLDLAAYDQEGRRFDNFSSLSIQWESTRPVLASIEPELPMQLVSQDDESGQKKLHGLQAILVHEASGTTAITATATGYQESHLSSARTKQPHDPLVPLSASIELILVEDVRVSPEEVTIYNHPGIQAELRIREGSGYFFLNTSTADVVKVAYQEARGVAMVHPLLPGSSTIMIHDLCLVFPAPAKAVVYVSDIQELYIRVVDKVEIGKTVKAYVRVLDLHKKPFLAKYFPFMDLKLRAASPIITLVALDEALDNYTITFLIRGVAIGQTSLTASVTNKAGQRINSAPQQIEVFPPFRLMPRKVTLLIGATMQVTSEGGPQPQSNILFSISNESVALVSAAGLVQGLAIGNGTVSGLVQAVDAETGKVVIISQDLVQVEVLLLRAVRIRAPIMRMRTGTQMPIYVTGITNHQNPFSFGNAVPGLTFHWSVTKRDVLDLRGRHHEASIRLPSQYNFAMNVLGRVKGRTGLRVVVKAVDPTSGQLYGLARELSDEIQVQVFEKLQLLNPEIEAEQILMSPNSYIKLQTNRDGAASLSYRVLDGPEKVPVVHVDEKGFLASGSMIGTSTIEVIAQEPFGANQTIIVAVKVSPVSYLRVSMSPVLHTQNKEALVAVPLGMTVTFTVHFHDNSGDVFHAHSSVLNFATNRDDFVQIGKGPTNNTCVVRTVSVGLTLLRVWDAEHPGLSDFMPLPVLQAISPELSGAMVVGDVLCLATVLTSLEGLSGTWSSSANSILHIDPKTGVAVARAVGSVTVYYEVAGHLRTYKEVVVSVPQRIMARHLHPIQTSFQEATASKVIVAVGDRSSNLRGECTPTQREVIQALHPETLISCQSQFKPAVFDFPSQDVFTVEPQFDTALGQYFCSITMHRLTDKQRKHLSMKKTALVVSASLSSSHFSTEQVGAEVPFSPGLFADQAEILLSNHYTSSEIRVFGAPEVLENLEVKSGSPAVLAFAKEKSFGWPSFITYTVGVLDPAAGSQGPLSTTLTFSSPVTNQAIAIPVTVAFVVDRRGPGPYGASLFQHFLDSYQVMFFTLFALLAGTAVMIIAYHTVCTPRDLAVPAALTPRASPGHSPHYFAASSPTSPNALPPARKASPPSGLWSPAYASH
active: crizotinib -0.235 | ispinesib -0.351
inactive: [1] -0.039 | [2] 0.005 | [3] -0.006 | duvelisib -0.002 | gandotinib -0.083 | tozasertib -0.054 | [4] 0.047 | doramapimod 0.002 | bafetinib -0.178 | [5] 0.053 | nilotinib -0.125 | [6] -0.009 | dasatinib -0.118 | [7] -0.038 | [8] 0.055 | [9] 0 | tipifarnib -0.039 | mubritinib 0.034

NFYC (UniProt Q13952)
inactive: [1] 0.022 | crizotinib 0.013 | [2] 0.054 | [3] 0.005 | duvelisib 0.086 | gandotinib 0.002 | tozasertib 0.022 | [4] 0.027 | doramapimod 0.001 | ispinesib 0.089 | bafetinib -0.017 | [5] -0.041 | nilotinib -0.024 | [6] -0.021 | dasatinib 0.032 | [7] -0.008 | [8] 0.014 | [9] 0.048 | tipifarnib 0.038 | mubritinib 0.066

NUDCD2 (UniProt Q8WVJ2)
inactive: [1] 0.049 | crizotinib -0.02 | [2] 0.1 | [3] -0.077 | duvelisib 0.004 | gandotinib -0.042 | tozasertib 0.149 | [4] 0.073 | doramapimod -0.049 | ispinesib -0.12 | bafetinib 0.017 | [5] 0.033 | nilotinib -0.119 | [6] -0.216 | dasatinib -0.171 | [7] -0.026 | [8] 0.02 | [9] 0.066 | tipifarnib -0.1 | mubritinib 0.077

NACC1 (UniProt Q96RE7)
Sequence of UniProt Q96RE7 (Q96RE7 whole entry, looked up): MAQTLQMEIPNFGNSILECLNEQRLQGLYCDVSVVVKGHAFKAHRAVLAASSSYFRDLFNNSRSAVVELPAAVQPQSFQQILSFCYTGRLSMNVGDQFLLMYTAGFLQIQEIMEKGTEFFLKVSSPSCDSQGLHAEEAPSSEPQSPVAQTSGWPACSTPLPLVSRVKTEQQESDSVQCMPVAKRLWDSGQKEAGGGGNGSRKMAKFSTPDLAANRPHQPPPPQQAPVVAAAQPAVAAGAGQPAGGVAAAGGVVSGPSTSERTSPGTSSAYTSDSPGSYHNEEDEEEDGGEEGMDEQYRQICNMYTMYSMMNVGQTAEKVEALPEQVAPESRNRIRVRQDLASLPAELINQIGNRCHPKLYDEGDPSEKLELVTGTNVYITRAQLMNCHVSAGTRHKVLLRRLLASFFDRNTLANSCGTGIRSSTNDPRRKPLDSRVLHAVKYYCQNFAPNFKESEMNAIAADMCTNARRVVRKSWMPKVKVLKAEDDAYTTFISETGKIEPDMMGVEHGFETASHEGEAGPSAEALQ
inactive: [1] 0 | crizotinib 0.005 | [2] 0.082 | [3] -0.03 | duvelisib 0.103 | gandotinib -0.129 | tozasertib 0.161 | [4] 0.152 | doramapimod -0.064 | ispinesib -0.019 | bafetinib -0.03 | [5] -0.039 | nilotinib -0.165 | [6] -0.109 | dasatinib -0.198 | [7] -0.12 | [8] -0.041 | [9] 0.034 | tipifarnib -0.084 | mubritinib -0.03

MXRA7 (UniProt P84157)
inactive: [1] 0.043 | crizotinib -0.012 | [2] 0.051 | [3] -0.138 | duvelisib -0.069 | gandotinib -0.122 | tozasertib 0.005 | [4] 0.047 | doramapimod 0.035 | ispinesib 0.103 | bafetinib -0.074 | [5] -0.075 | nilotinib -0.02 | [6] -0.057 | dasatinib 0.042 | [7] 0.057 | [8] 0.03 | [9] -0.042 | tipifarnib 0.018 | mubritinib 0.002

MLX (UniProt Q9UH92)
Sequence of UniProt Q9UH92 (Q9UH92 whole entry, looked up): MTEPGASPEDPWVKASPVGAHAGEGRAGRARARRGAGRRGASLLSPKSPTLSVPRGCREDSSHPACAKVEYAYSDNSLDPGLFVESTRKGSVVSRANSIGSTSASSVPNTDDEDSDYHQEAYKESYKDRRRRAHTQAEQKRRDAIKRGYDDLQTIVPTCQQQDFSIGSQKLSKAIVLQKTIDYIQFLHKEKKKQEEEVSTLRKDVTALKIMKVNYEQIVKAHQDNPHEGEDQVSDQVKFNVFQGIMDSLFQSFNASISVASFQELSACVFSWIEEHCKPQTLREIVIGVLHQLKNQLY
inactive: [1] -0.038 | crizotinib -0.188 | [2] 0.092 | [3] -0.001 | duvelisib -0.131 | gandotinib -0.239 | tozasertib -0.043 | [4] 0.115 | doramapimod 0.03 | ispinesib -0.186 | bafetinib -0.022 | [5] 0.094 | nilotinib -0.11 | [6] -0.01 | dasatinib 0.008 | [7] -0.11 | [8] -0.054 | [9] -0.097 | tipifarnib -0.122 | mubritinib -0.061

OXSR1 (UniProt O95747)
inactive: [1] 0.031 | crizotinib -0.127 | [2] 0.021 | [3] 0.011 | duvelisib 0.037 | gandotinib -0.096 | tozasertib -0.013 | [4] 0.095 | doramapimod 0.011 | ispinesib -0.055 | bafetinib -0.014 | [5] -0.012 | nilotinib -0.083 | [6] -0.029 | dasatinib -0.179 | [7] 0.031 | [8] 0.038 | [9] 0.005 | tipifarnib -0.117 | mubritinib -0.05

MRPS17 (UniProt Q9Y2R5)
inactive: [1] 0.038 | crizotinib 0.034 | [2] 0.097 | [3] 0.076 | duvelisib 0.012 | gandotinib -0.06 | tozasertib -0.019 | [4] 0.166 | doramapimod 0.033 | bafetinib 0.264 | [5] -0.01 | nilotinib -0.314 | [6] 0.067 | dasatinib -0.122 | [7] -0.012 | [8] -0.052 | [9] 0.035 | tipifarnib -0.088 | mubritinib 0.179
active: ispinesib -0.345

NT5DC1 (UniProt Q5TFE4)
inactive: [1] 0.045 | crizotinib 0.071 | [2] 0.046 | [3] -0.052 | duvelisib 0.05 | gandotinib 0.019 | tozasertib 0.004 | [4] -0.038 | doramapimod -0.018 | ispinesib 0.037 | bafetinib 0.043 | [5] 0.004 | nilotinib 0.099 | [6] 0.069 | dasatinib 0.033 | [7] -0.016 | [8] 0.045 | [9] 0.069 | tipifarnib -0.043 | mubritinib 0.001
